# Data published in PMC7862700, “An all-to-all approach to the identification of sequence-specific readers for epigenetic DNA modifications on cytosine”.
# Columns and labels:
# Assay in all cases: DAPPL (digital affinity profiling via proximity ligation, sequencing); 10 mM Tris-HCl pH 7.5, 50 mM NaCl, 1 mM DTT, 4% glycerol, room temperature, 30 min; GST-TFs on glutathione beads, 16-mer random dsDNA library, 0.1% formaldehyde crosslink after washing; high values mean tight binding
# Conditions in all cases: protein: recombinant; tags: N-terminal GST; dsDNA, one strand shown
# ELK1 = target: T1, ELK1 (Homo sapiens, UniProt P19419 1-428)
# T1 sequence: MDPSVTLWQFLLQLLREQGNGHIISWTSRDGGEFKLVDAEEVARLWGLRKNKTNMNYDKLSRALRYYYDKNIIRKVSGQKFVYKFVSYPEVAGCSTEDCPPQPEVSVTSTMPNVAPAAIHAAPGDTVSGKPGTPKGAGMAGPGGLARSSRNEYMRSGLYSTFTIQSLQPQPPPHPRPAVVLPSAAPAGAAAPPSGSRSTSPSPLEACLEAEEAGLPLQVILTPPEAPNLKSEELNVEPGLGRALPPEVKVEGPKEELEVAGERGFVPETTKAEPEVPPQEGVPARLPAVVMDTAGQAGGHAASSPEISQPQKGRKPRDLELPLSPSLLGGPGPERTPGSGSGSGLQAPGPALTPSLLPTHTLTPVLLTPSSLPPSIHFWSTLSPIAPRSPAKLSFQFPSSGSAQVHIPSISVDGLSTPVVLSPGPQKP
# In short: (§1)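 Pools were built from human transcription factors expressed in yeast as GST fusions, captured on glutathione beads and DNA-barcoded, along with a tag-only sample. Incubation with 200 nmole of a 16-mer random double-stranded DNA library lasted 30 min at room temperature in Tris/NaCl/DTT/glycerol buffer, and was followed by washing, 0.1% formaldehyde crosslinking, proximity ligation, PCR amplification and Illumina NextSeq500 sequencing. Binding signal is the quotient of each hexamer's read frequency for a factor and its frequency for the tag-only sample.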
# GABPA = target: T2, GABPA (Homo sapiens, UniProt Q06546 1-454)
# T2 sequence: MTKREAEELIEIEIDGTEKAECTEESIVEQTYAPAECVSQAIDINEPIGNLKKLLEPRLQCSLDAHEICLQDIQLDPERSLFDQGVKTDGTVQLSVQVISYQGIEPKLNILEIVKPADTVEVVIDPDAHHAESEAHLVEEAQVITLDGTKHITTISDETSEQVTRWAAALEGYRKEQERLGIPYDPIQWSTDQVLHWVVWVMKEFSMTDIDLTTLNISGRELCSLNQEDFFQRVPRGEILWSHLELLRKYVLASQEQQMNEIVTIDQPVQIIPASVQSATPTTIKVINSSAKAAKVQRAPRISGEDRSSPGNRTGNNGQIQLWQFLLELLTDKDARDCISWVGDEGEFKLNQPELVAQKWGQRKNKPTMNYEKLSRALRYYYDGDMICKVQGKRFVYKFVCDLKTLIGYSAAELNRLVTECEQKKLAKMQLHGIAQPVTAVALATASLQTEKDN
# In short: as §1
# ERG = target: T3, ERG (Homo sapiens, UniProt P11308 1-479)
# T3 sequence: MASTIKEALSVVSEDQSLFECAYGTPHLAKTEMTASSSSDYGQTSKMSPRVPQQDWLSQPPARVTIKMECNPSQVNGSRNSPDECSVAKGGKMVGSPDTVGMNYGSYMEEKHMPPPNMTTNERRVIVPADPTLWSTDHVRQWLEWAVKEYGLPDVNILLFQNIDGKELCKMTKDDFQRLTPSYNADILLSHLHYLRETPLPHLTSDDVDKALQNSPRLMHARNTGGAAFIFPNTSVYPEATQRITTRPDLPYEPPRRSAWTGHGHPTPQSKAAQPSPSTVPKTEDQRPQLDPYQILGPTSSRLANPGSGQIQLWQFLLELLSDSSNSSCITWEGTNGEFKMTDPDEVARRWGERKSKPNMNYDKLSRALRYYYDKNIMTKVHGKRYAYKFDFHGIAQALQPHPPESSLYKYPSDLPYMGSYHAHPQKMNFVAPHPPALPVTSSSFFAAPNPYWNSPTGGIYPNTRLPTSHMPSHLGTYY
# In short: as §1
# ELF1 = ELF1 (Homo sapiens, UniProt P32519 1-619)
# In short: as §1
# EHF = target: T4, EHF (Homo sapiens, UniProt Q9NZC4 1-300)
# T4 sequence: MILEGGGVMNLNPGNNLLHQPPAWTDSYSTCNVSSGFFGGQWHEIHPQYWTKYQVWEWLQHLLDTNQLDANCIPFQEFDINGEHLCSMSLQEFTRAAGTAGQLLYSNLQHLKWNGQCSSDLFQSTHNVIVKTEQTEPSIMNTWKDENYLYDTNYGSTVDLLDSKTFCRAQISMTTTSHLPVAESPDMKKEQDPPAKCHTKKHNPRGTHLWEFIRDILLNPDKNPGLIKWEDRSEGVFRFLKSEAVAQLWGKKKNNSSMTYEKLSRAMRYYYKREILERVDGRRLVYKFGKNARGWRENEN
# In short: as §1
# SPI1 = SPI1 (Homo sapiens, UniProt P17947 1-270)
# In short: as §1
# FEV = target: T5, FEV (Homo sapiens, UniProt Q99581 1-238)
# T5 sequence: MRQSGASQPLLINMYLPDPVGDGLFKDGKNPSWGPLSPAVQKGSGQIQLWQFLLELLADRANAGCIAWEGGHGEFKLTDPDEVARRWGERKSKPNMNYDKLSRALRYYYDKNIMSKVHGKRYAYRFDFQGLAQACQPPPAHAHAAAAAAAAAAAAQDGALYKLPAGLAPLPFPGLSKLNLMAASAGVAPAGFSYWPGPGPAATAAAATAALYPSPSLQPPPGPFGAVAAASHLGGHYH
# In short: as §1
# ETV5 = ETV5 (Homo sapiens, UniProt P41161 1-510)
# In short: as §1
# ELF4 = ELF4 (Homo sapiens, UniProt Q99607 1-663)
# In short: as §1
# ELK4 = target: T6, ELK4 (Homo sapiens, UniProt P28324-2 1-405)
# T6 sequence: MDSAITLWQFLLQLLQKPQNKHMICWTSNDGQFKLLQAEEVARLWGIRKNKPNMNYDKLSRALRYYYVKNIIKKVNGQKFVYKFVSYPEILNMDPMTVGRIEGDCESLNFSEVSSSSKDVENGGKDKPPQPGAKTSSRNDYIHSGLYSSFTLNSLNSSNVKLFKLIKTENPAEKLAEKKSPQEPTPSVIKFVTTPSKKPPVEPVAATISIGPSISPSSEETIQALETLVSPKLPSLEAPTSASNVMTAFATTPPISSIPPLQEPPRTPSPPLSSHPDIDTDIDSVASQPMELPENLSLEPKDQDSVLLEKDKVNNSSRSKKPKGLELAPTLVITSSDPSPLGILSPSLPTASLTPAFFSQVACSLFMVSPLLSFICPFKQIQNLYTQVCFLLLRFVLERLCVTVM
# In short: as §1
# ELF3 = target: T7, ELF3 (Homo sapiens, UniProt P78545 1-371)
# T7 sequence: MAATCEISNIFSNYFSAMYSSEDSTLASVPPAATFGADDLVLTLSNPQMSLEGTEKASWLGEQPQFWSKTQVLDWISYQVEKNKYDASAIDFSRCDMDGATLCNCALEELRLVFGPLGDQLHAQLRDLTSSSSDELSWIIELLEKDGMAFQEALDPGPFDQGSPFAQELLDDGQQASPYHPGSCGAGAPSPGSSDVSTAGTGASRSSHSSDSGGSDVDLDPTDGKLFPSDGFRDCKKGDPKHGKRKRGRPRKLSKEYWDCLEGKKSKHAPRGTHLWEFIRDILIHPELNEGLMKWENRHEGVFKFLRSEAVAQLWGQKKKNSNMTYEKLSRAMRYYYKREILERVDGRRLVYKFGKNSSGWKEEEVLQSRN
# In short: as §1
# ETV1 = ETV1 (Homo sapiens, UniProt P50549 1-477)
# In short: as §1
# ERF = target: T8, ERF (Homo sapiens, UniProt P50548 1-548)
# T8 sequence: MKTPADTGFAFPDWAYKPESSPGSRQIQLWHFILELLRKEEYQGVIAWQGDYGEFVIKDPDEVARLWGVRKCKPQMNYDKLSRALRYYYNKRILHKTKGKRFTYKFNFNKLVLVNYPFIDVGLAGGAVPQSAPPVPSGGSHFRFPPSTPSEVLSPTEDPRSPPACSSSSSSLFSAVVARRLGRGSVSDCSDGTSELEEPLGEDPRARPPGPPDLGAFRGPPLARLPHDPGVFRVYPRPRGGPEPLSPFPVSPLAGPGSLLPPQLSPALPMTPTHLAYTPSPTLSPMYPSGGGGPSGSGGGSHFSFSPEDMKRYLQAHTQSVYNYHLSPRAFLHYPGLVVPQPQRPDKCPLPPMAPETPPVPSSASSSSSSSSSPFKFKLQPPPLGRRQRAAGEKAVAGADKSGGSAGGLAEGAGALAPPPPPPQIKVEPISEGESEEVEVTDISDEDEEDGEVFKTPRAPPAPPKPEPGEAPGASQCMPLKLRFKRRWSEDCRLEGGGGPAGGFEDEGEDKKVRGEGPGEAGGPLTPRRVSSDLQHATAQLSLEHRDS
# In short: as §1
# ETV3L = target: T9, ETV3L (Homo sapiens, UniProt Q6ZN32 1-361)
# T9 sequence: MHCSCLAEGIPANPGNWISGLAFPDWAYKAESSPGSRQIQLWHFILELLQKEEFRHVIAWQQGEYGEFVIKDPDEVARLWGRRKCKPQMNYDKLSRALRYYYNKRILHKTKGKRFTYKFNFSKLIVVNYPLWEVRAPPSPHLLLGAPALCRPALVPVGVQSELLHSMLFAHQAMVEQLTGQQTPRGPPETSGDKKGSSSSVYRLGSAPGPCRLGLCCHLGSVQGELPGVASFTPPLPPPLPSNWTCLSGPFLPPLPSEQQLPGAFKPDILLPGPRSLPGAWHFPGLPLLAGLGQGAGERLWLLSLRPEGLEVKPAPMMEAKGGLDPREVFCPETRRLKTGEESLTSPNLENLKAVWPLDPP
# In short: as §1
# ETS2 = target: T10, ETS2 (Homo sapiens, UniProt P15036 1-469)
# T10 sequence: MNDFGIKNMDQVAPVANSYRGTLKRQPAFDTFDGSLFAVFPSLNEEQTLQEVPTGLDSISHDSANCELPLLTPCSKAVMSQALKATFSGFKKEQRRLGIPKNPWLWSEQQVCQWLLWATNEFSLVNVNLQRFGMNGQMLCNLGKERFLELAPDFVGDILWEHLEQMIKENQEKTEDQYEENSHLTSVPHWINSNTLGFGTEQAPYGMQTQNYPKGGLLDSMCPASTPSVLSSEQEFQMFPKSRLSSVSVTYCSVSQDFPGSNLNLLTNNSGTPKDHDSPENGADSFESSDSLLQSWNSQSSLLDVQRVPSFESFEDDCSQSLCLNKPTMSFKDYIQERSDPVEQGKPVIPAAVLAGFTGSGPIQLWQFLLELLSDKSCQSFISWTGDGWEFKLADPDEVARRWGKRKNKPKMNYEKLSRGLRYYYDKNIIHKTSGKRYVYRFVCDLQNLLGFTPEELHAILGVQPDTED
# In short: as §1
# SPDEF = target: T11, SPDEF (Homo sapiens, UniProt O95238 1-335)
# T11 sequence: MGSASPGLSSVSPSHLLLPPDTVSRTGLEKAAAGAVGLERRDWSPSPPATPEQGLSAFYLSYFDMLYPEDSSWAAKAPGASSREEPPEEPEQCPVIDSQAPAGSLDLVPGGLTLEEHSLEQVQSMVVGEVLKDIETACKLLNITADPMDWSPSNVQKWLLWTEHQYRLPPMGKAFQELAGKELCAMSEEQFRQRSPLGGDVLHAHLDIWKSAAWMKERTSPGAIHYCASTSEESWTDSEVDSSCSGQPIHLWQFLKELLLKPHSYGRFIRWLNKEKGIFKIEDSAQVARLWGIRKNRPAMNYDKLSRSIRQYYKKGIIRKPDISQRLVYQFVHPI
# In short: as §1
# ETV7 = target: T12, ETV7 (Homo sapiens, UniProt Q9Y603 1-341)
# T12 sequence: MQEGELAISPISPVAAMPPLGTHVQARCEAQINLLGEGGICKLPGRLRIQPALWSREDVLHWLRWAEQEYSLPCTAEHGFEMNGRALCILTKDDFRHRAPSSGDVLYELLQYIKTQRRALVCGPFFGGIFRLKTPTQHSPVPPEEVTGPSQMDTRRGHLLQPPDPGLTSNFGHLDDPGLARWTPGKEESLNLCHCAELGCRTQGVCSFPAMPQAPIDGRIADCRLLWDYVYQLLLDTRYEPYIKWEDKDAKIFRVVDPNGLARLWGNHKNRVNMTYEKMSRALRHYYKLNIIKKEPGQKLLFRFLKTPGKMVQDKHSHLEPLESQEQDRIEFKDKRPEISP
# In short: as §1
# ETV3 = target: T13, ETV3 (Homo sapiens, UniProt P41162-2 1-143)
# T13 sequence: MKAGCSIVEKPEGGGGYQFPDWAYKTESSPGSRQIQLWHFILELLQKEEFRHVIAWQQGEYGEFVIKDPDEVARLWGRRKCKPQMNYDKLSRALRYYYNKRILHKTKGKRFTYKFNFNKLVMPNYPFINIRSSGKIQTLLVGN
# In short: as §1
# ETV6 = ETV6 (Homo sapiens, UniProt P41212 1-452)
# In short: as §1
# ETV1, sequence (P50549 whole entry): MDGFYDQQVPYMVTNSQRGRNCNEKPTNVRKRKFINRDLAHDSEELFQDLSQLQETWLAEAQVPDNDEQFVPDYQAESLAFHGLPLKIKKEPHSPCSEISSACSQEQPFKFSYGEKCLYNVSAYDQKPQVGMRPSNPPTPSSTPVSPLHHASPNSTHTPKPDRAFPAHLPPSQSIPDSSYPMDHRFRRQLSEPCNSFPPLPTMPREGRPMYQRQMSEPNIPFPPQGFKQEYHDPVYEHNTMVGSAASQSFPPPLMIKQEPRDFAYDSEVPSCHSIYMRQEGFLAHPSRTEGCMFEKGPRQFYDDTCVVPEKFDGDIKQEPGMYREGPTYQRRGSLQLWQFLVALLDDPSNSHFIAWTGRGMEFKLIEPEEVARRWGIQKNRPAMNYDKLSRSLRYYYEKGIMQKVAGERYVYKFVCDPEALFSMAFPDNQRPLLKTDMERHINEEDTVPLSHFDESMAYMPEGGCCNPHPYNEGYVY
# ETV5, sequence (P41161 whole entry): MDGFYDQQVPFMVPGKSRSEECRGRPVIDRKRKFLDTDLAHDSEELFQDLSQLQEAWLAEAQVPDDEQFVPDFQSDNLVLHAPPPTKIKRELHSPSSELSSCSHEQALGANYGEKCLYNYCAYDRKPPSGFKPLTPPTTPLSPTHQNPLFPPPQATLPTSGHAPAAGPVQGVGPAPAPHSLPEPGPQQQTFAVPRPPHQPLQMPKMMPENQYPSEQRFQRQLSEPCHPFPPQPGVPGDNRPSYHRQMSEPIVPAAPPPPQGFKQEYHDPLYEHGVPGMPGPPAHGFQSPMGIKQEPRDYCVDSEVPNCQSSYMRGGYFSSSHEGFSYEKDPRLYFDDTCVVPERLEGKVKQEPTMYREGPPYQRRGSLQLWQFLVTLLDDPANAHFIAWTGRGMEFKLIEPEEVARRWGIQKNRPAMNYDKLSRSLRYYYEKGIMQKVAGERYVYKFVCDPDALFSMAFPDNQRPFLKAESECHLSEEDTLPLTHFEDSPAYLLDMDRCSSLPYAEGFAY
# ELF1, sequence (P32519 whole entry): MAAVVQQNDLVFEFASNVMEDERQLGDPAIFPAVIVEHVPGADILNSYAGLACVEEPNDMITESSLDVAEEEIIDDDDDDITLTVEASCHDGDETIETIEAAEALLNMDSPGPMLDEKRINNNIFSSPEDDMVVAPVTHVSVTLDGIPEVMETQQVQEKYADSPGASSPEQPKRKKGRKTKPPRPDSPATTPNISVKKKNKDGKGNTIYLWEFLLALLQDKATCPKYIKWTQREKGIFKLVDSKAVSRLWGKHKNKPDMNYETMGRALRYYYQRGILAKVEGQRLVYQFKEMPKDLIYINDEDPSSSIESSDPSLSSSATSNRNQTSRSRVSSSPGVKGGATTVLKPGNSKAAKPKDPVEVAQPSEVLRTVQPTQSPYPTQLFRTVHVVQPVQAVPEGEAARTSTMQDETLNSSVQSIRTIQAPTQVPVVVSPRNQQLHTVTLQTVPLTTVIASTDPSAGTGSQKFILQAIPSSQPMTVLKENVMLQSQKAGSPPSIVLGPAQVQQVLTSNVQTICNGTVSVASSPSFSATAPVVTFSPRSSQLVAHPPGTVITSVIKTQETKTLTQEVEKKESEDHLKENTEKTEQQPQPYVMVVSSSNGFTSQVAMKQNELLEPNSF
# ETV6, sequence (P41212 whole entry): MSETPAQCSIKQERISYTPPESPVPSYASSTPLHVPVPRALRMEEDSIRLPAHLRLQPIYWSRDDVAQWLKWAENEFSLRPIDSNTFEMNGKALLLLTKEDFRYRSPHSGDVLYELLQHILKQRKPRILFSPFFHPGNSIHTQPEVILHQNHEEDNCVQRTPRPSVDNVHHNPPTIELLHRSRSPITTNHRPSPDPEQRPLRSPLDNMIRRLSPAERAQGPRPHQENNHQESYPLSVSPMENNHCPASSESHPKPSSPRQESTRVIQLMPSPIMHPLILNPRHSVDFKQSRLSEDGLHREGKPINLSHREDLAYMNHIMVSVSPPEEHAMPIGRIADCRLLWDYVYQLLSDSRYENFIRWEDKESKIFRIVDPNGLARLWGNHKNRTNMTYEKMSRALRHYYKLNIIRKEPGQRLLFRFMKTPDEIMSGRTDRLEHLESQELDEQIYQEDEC
# ELF4, sequence (Q99607 whole entry): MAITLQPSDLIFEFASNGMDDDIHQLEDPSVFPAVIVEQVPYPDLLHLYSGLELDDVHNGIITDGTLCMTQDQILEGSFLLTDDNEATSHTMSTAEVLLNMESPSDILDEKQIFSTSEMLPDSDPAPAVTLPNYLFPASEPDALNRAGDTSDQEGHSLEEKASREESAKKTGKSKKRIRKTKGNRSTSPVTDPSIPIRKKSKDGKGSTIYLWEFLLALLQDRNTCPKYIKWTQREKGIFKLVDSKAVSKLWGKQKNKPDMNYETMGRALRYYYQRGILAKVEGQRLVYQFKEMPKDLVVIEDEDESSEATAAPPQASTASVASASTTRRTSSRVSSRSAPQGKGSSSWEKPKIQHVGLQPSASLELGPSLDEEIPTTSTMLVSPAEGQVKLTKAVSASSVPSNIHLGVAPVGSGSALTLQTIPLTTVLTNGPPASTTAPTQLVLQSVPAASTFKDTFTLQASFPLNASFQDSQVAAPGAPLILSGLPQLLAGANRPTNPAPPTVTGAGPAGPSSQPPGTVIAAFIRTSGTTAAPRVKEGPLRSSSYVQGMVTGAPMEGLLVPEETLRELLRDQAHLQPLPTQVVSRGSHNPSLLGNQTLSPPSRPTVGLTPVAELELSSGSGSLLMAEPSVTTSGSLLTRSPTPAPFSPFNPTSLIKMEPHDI
sequence,measurement,setting,value
GTGCAT,binding signal,ELK1,"1.05 fold enrichment (6-mer frequency, TF over GST control)"
same,binding signal,GABPA,"1.1 fold enrichment (6-mer frequency, TF over GST control)"
same,binding signal,ERG,"1.06 fold enrichment (6-mer frequency, TF over GST control)"
same,binding signal,ELF1,"1.01 fold enrichment (6-mer frequency, TF over GST control)"
same,binding signal,EHF,"1.07 fold enrichment (6-mer frequency, TF over GST control)"
same,binding signal,SPI1,"1.15 fold enrichment (6-mer frequency, TF over GST control)"
same,binding signal,FEV,"1.06 fold enrichment (6-mer frequency, TF over GST control)"
same,binding signal,ETV5,"1.13 fold enrichment (6-mer frequency, TF over GST control)"
same,binding signal,ELF4,"1.08 fold enrichment (6-mer frequency, TF over GST control)"
same,binding signal,ELK4,"1.08 fold enrichment (6-mer frequency, TF over GST control)"
same,binding signal,ELF3,"1.03 fold enrichment (6-mer frequency, TF over GST control)"
same,binding signal,ETV1,"1.05 fold enrichment (6-mer frequency, TF over GST control)"
same,binding signal,ERF,"1.18 fold enrichment (6-mer frequency, TF over GST control)"
same,binding signal,ETV3L,"1.04 fold enrichment (6-mer frequency, TF over GST control)"
same,binding signal,ETS2,"1.1 fold enrichment (6-mer frequency, TF over GST control)"
same,binding signal,SPDEF,"1.17 fold enrichment (6-mer frequency, TF over GST control)"
same,binding signal,ETV7,"1.12 fold enrichment (6-mer frequency, TF over GST control)"
same,binding signal,ETV3,"1 fold enrichment (6-mer frequency, TF over GST control)"
same,binding signal,ETV6,"1.14 fold enrichment (6-mer frequency, TF over GST control)"
